Rows were chosen to be rich in hits. Some 12% of all compounds tested hit in one or more screens of this group.
ALDH1A1 block – blocks purified human ALDH1A1 activity; hit rate 7.3% among 220,000; Purified ALDH1A1, NADH fluorescence, propionaldehyde substrate; P00352; Potency, µM (titrated, usually from 75.3 µM), actives largely listed as inhibitors; active means well fitted inhibition curve with a large enough effect, not every such curve was filed as active; inconclusive means small, poorly fitted or top-dose-only effect, or another doubt; inactive means no such curve, though single readings can be large or run the other way
PLK1 PBD inh – blocks phosphopeptide binding to human PLK1 polo-box domain | P53350 | Plk1 PBD binding of FITC phosphopeptide, fluorescence polarization | hit rate 2.8% among 360,000 | AID 720504 | Potency, µM, most hits filed as inhibitors; further: series mostly up to about 57 µM; nearly all actives have a fitted effect of over 65% in size
RORg inh – inhibitors of mouse ROR gamma transcriptional activity; AID 2551; hit rate 5.4% among 310,000; P51450; Potency, µM (top dose mostly 53.6 µM), hits mostly inhibitors; Drosophila S2 Gal4-RORgamma UAS-luciferase reporter, 20 h; further: nearly all actives have a fitted effect of over 60% in size
Target sequence (P51450 whole entry, looked up, the tested form may be a part): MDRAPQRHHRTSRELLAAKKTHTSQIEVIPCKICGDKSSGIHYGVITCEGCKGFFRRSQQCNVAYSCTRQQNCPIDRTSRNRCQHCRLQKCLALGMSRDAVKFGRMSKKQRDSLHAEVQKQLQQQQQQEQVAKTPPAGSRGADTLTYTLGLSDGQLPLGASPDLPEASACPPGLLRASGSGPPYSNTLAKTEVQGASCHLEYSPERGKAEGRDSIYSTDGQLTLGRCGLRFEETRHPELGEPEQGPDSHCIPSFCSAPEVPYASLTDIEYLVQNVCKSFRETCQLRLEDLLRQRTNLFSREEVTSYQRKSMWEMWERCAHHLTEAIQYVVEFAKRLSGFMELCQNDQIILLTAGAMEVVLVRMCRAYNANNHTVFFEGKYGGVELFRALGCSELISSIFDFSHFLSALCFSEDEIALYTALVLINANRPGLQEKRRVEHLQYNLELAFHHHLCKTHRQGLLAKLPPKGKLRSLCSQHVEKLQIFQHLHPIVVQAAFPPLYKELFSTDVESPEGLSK
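ROR gamma transcriptional activity was tracked as Gal4-UAS luciferase output in stably transfected Drosophila Schneider cells, with compound added 1 hr before 700 uM copper sulfate induction and a 20 hr ambient-temperature incubation.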
Sfp PPTase inh – inhibitors of Bacillus subtilis Sfp phosphopantetheinyl transferase; Q9F4F7; Biochemical Sfp PPTase activity, qHTS; Potency, µM, actives largely listed as inhibitors; hit rate 3.5% among 310,000;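 further: the enzyme is Sfp with the accession as filed and its product quenches rhodamine fluorescence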
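Step 1, compound plus 15 nM Sfp-PPTase, 15 min, room temperature. Step 2, add rhodamine-CoA (5 uM) and BHQ-2-YbbR (12.5 uM). Step 3, read 525/598 nm fluorescence at 0 and 30 min.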
VP16 counter – Gal4-VP16 reporter inhibition counter-screen | Potency, µM (titrated, usually from 53.6 µM), usual class: inhibitors | Drosophila S2 Gal4-VP16 UAS-luciferase, luminescence, 20 h | hit rate 3.5% among 310,000;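 further: Gal4-VP16 expression switched on by copper sulfate through the metallothionein promoter; nearly all actives have a fitted effect of over 50% in size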
Numbers stand for hits; ! = not active in a repeat; [ ] = remark or other dose. Unless noted, the call rests on the fitted dose curve; in most records, active means well fitted curve in the direction sought with a large enough effect; inconclusive means small, poorly fitted or top-dose-only effect, or another doubt; inactive means no such curve, though single readings can be large; an effect the other way counts as inactive or inconclusive.

O=C1NC(=O)C(=Cc2cn(CCOc3ccc4c(c3)OCO4)c3ccccc23)C(=O)N1 was read as ALDH1A1 block inconclusive, PLK1 PBD inh inactive, RORg inh inactive, Sfp PPTase inh inactive and VP16 counter inactive.
For CCCN(CCC)C1Cc2cc(OC)c(OC)cc2C1 the results were ALDH1A1 block 22µM!, PLK1 PBD inh inactive, RORg inh inactive, Sfp PPTase inh inactive and VP16 counter inactive.
`NC(=O)[C@@H]1CCCN1C(=O)[C@H](Cc1ccccc1)NC(=O)[C@@H]1CCCN1C(=O)[C@@H](N)Cc1ccc(O)cc1` gave ALDH1A1 block inactive and Sfp PPTase inh inactive.
Screening Cc1nn(Cc2ccccc2)c(C)c1C(=O)OCC(=O)Nc1ccccc1SCC#N returned ALDH1A1 block 25µM, PLK1 PBD inh inactive, RORg inh inactive, Sfp PPTase inh inactive and VP16 counter inactive.
For CCN(CC)C(=O)C(C(=O)c1cccc([N+](=O)[O-])c1)n1cc(Cl)ccc1=O (stereo not drawn) the results were ALDH1A1 block 17.8µM, PLK1 PBD inh inactive, RORg inh inactive, Sfp PPTase inh inactive and VP16 counter inactive.
Screening Cc1cc(C)cc(N2C(=O)NC(=O)/C(=C/c3cccn3-c3ccc(Cl)cc3)C2=O)c1 returned ALDH1A1 block inactive, PLK1 PBD inh inconclusive, RORg inh 31.6µM, Sfp PPTase inh 50.1µM and VP16 counter 11.2µM.
CCCCn1c(=O)c(C(=O)NCc2ccccc2Cl)c(O)c2ccccc21 was read as PLK1 PBD inh inactive, RORg inh 16µM, Sfp PPTase inh inactive and VP16 counter inactive.
`CNC(=O)Oc1ccc(-c2cn3cc(C)ccc3n2)cc1` gave ALDH1A1 block inconclusive, PLK1 PBD inh inactive, RORg inh 2µM, Sfp PPTase inh inactive and VP16 counter 3.98µM.
For Cc1cc(/C=C2\C(=O)NC(=O)N(Cc3ccccc3Cl)C2=O)c(C)n1-c1ccc(C(=O)O)cc1 the results were ALDH1A1 block inconclusive, PLK1 PBD inh 11µM, RORg inh inactive, Sfp PPTase inh inactive and VP16 counter inactive.
O=C(Cl)/C=C/C(=O)Cl was read as ALDH1A1 block inactive, RORg inh inactive and VP16 counter inactive.
`Cc1cccc(N2C(=O)NC(=O)/C(=C\c3cccn3-c3ccc(Cl)cc3)C2=O)c1` gave ALDH1A1 block inactive, PLK1 PBD inh 0.532µM, RORg inh inconclusive, Sfp PPTase inh 50.1µM and VP16 counter inconclusive.
`C=CCN1CCc2cccc3c2C1Cc1ccc(O)c(O)c1-3` (stereo not drawn) gave ALDH1A1 block inconclusive and Sfp PPTase inh 45µM.
`CC1(C)[C@H](C(=O)O[C@H](C#N)c2cccc(Oc3ccccc3)c2)[C@@H]1C=C(Br)Br` gave RORg inh inactive, Sfp PPTase inh inactive and VP16 counter inactive.
`CC[C@@]1(O)C(=O)OCc2c1cc1n(c2=O)Cc2cc3c(N)cccc3nc2-1` gave PLK1 PBD inh inactive, RORg inh 0.02µM, Sfp PPTase inh inactive and VP16 counter 0.355µM.
Screening CCOC(=O)c1ccc(-n2c(N)c(C(=O)NCC3CCCO3)sc2=S)cc1 (stereo not drawn) returned ALDH1A1 block 4µM, PLK1 PBD inh 12µM, RORg inh inactive, Sfp PPTase inh 32µM and VP16 counter inactive.
COC1=CC(=O)O[C@H](/C=C/c2ccc3c(c2)OCO3)C1 was read as RORg inh inactive, Sfp PPTase inh inactive and VP16 counter inactive.
Cc1cc(/C=C2\C(=O)NC(=O)N(Cc3ccccc3)C2=O)c(C)n1-c1ccc(Cl)c(C(=O)O)c1 was read as ALDH1A1 block inconclusive, PLK1 PBD inh 6µM, RORg inh inactive, Sfp PPTase inh inactive and VP16 counter inactive.
Screening C=CCN1CCC2(C)c3cc(O)ccc3C[C@H]1[C@H]2C returned ALDH1A1 block inactive, RORg inh inactive, Sfp PPTase inh inactive and VP16 counter inactive.
Screening NC(C(=O)O)c1cc(=O)[nH]o1 (stereo not drawn) returned ALDH1A1 block inactive, PLK1 PBD inh inactive and Sfp PPTase inh 79.4µM.
ClCC(Cl)CCl was read as ALDH1A1 block inactive, RORg inh inactive and VP16 counter inactive.
CC(C)N1CCN(Cc2cccc([N+](=O)[O-])c2)CC1 was read as ALDH1A1 block 3.55µM, PLK1 PBD inh inactive, RORg inh inactive, Sfp PPTase inh 79.4µM and VP16 counter inactive.
`CCCN1C[C@H](C)N([C@H](c2ccc(C(=O)N(CC)CC)cc2)c2cccc(OC)c2)C[C@H]1C` gave ALDH1A1 block inactive, RORg inh inactive, Sfp PPTase inh inactive and VP16 counter inactive.
Screening CC1=C2C(=CO[C@H](C)[C@H]2C)C(=O)C(C(=O)O)=C1O returned ALDH1A1 block inactive, RORg inh inactive, Sfp PPTase inh inactive and VP16 counter inactive.
Cc1cc(NC(=O)COC(=O)c2c(C)nn(Cc3ccccc3)c2C)no1 was read as ALDH1A1 block inactive, PLK1 PBD inh inactive, RORg inh inactive, Sfp PPTase inh inactive and VP16 counter inactive.
For CN1C[C@H](CO)C=C2c3cccc4[nH]cc(c34)C[C@@H]21 the results were ALDH1A1 block inconclusive, RORg inh inactive, Sfp PPTase inh inactive and VP16 counter inactive.
Screening CCCN(C/C=C\I)[C@@H]1CCc2ccc(O)cc2C1 returned ALDH1A1 block inactive, RORg inh inactive, Sfp PPTase inh inactive and VP16 counter inactive.
For CC(=O)CC(c1ccccc1)c1c(O)c2cccc(O)c2oc1=O (stereo not drawn) the results were RORg inh inactive, Sfp PPTase inh inactive and VP16 counter inactive.
`CCCCn1c(=O)c(C(=O)NCc2ccccc2)c(O)c2ccccc21` gave PLK1 PBD inh inactive, RORg inh inconclusive, Sfp PPTase inh inactive and VP16 counter inconclusive.
O=C(Nc1ccccc1)c1ccccc1I was read as RORg inh inactive, Sfp PPTase inh inactive and VP16 counter inactive.
For CCCCCCn1c(=O)c(C(=O)Nc2ncccc2C)c(O)c2ccccc21 the results were PLK1 PBD inh inactive, RORg inh 14µM, Sfp PPTase inh inactive and VP16 counter 7.9µM.
CC1OC(OC2C(O)CC(OC3C(O)CC(OC4CCC5(C)C(CCC6C5CCC5(C)C(C7=CC(=O)OC7)CCC65O)C4)OC3C)OC2C)CC(O)C1O (stereo not drawn) was read as ALDH1A1 block inactive, RORg inh 1.1µM, Sfp PPTase inh inactive and VP16 counter inactive.
O=C1Nc2cc(C(=O)N3CCC4(CC3)OCCO4)ccc2NC1CSCc1cccc(F)c1 (stereo not drawn) was read as RORg inh inactive, Sfp PPTase inh 50µM and VP16 counter inactive.
O=C(O)CNC(=O)[C@@H](CS)Cc1ccccc1 was read as ALDH1A1 block inconclusive, RORg inh inactive, Sfp PPTase inh 35.5µM and VP16 counter inactive.
Screening CC[C@@H](CO)NC(=O)[C@H]1C=C2c3cccc4[nH]cc(c34)C[C@H]2N(C)C1 returned ALDH1A1 block inconclusive, RORg inh inactive, Sfp PPTase inh inactive and VP16 counter inactive.
Screening CC(=O)OCC1=C[C@H]2[C@@H]3C(C)(C)[C@]3(OC(=O)Cc3ccccc3)C[C@@H](C)[C@]2(O)[C@@H]2C=C(C)C(=O)[C@@]2(O)C1 returned RORg inh inactive, Sfp PPTase inh inactive and VP16 counter inconclusive.
CN1C(=O)/C(=C/c2ccc(Cl)s2)C(=O)NC1=S was read as PLK1 PBD inh 1.5µM, RORg inh 11µM, Sfp PPTase inh 13µM and VP16 counter 13µM.
CCCCCCCCCOc1ccc2[nH]cc(CCN)c2c1 was read as ALDH1A1 block inactive, RORg inh 3.2µM, Sfp PPTase inh 50µM and VP16 counter inconclusive.

Compound activity (PubChem BioAssay)
